Measurements as given in the supplement of paper PMC12636033.
± gives the standard deviation of the averaged measurements. The full ranking holds about 33,000 sequences; the median of “E-score (rank enrichment, -0.5 to 0.5)” is about -0.0075, and the highest 2% start at about 0.23. What follows is part of a selection rich in the highest values, with near analogues and random picks from the rest.

Each sequence was assayed on WT Max(13-93) synthetic (M65Nle) (assay: PBM 8-mer E-score (E-score (rank enrichment, -0.5 to 0.5)); higher = stronger preferential binding).
Experimental: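 Protein binding microarray (universal PBM chip covering all 10-mers in fixed probe flanks) with chemically synthesized human Max(13-93) bHLH-LZ analogs (not full-length Max) bearing noncanonical residues (hArg, Tha, Aib, Nle at 65) and aromatic Cys staples. Read-out per 8-mer (and its reverse complement): E-score (rank-based enrichment, -0.5 to 0.5) and Z-score of median probe intensity.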

Sequence	PBM 8-mer E-score
CAACCACA	-0.0966 ± 0.041
GTGAAACA	0.0563 ± 0.012
TGTTAACA	0.317 ± 0.13
AATAACAC	0.0775 ± 0.12
CTTAATGA	0.0202 ± 0.07
GGTGTAGA	0.0276 ± 0.032
AGGGACAA	-0.0703 ± 0.11
ACACAGAC	0.00286 ± 0.095
AGCTAATG	-0.0403 ± 0.0067
GAAATACA	-0.0415 ± 0.044
TATATTAA	0.213 ± 0.011
ATATTACA	0.197 ± 0.017
GGCGACTA	-0.0354 ± 0.12
GAATGGGA	0.0933 ± 0.016
AACGCGGC	-0.0617 ± 0.052
GGGCATGA	-0.0171 ± 0.012
CCAATGTA	-0.0337 ± 0.034
AACGTAAA	0.198 ± 0.065
CCGTGGAG	-0.163 ± 0.06
AATGTGCG	0.115 ± 0.0056
TAAACAGA	0.128 ± 0.15
GACGTGAA	-0.138 ± 0.057
TATATGAA	0.15 ± 0.097
CCGTGCAC	0.0618 ± 0.097

Sequence	PBM 8-mer E-score
CTATAAGA	0.00621 ± 0.13
GATACTGA	-0.0332 ± 0.11
ACGTTTTG	0.101 ± 0.09
AGGTGTTG	-0.0777 ± 0.036
CCGCGTAG	-0.0165 ± 0.042
CGCCAACC	-0.101 ± 0.11
TAATCACA	0.201 ± 0.049
CGTACAAC	0.112 ± 0.047
AATGCAAA	0.143 ± 0.091
CGTGGGGC	0.119 ± 0.11
ATAGCGAG	-0.0262 ± 0.05
ACATGTGA	0.389 ± 0.00049
CCCTGAAG	-0.071 ± 0.03
ACGTGCTA	0.311 ± 0.019
AGGGTGTG	0.0713 ± 0.066
AAGCTGGC	-0.176 ± 0.06
GGTGGTAA	0.11 ± 0.1
CCCAATGA	0.0385 ± 0.031
AGGGCACT	-0.053 ± 0.033
AAGCATGG	0.219 ± 0.031
CATGACAG	0.0777 ± 0.066
CATATACC	-0.0092 ± 0.047
GCGTGTTA	0.242 ± 0.043
ACGTGCAT	0.378 ± 0.013

Sequence	PBM 8-mer E-score
CATGTGCC	0.327 ± 0.011
CCGCCGAA	-0.156 ± 0.022
ATCATCAT	0.245 ± 0.026
GGCGGGGA	0.303 ± 0.031
AAAAGAGT	0.0215 ± 0.025
GCACATGA	0.175 ± 0.065
ACGTGCCT	0.252 ± 0.0048
GGGAGATA	0.0313 ± 0.14
ACGTGTCC	0.243 ± 0.037
CTCAAACA	0.117 ± 0.014
CCTAGTCA	-0.0758 ± 0.01
ATAAAAGG	0.0572 ± 0.12
ATGCCACA	0.00378 ± 0.092
ACACACGA	0.252 ± 0.021
TAAATATA	0.253 ± 0.0074
ATATTAAG	0.131 ± 0.02
ACGGCGGC	-0.238 ± 0.059
AAAGATAA	0.234 ± 0.029
ATGTGTTA	0.275 ± 0.015
CCATATCA	0.0654 ± 0.064
ATAGGCTA	0.00221 ± 0.094
AAATATAC	0.199 ± 0.028
GAAACATA	0.27 ± 0.089
AAGCATCC	0.0408 ± 0.066

Sequence	PBM 8-mer E-score
CACACGTG	0.4756 ± 0.0046
ACGTCGAC	0.0127 ± 0.076
CCGCATGC	0.2 ± 0.02
AACACCGC	-0.0751 ± 0.024
AACGCAGT	-0.173 ± 0.062
TACGTGCA	0.126 ± 0.094
ACCGTGTC	-0.0348 ± 0.1
ATATAACG	0.299 ± 0.0035
CTAACACA	0.121 ± 0.13
GAACCCCC	-0.387 ± 0.031
CATTCATC	0.048 ± 0.036
GATCAAGA	-0.00477 ± 0.11
CACTATAA	-0.0318 ± 0.027
AATGTCAA	0.0117 ± 0.23
CATTTATA	0.192 ± 0.047
GCATGCAA	0.257 ± 0.029
ATCACTGA	-0.0485 ± 0.06
AACGACGA	-0.113 ± 0.23
ATAATTAC	0.232 ± 0.019
GCGATGTA	-0.0179 ± 0.03
TGCCAGAA	-0.0686 ± 0.042
AATCACGA	0.0321 ± 0.13
CTAATCCC	0.144 ± 0.024
TGTACACA	0.159 ± 0.071

Sequence	PBM 8-mer E-score
CAATGACA	0.184 ± 0.075
CGTGTTTA	0.274 ± 0.019
GACGTGGC	-0.0348 ± 0.019
CTTTTGTA	0.125 ± 0.051
ACACATGT	0.359 ± 0.025
ACGCACGC	0.205 ± 0.014
AAACACGG	-0.0068 ± 0.091
ACAGCATA	0.00665 ± 0.081
GATACAGC	0.0628 ± 0.015
CAACAACA	0.237 ± 0.027
ACTTGGCT	-0.128 ± 0.062
ATATTAAC	0.218 ± 0.013
AACGCAAA	-0.144 ± 0.021
GTCCTTAA	0.063 ± 0.0053
AATATACA	0.246 ± 0.052
AATCCGAT	-0.0748 ± 0.11
ATTTTCAC	-0.017 ± 0.0034
GCTCCTCC	-0.127 ± 0.14
CTGAGATA	-0.222 ± 0.091
CTTTTTGC	0.046 ± 0.063
CAGTATTC	0.0983 ± 0.017
AGGTGATG	-0.035 ± 0.048
AATGCAAG	0.117 ± 0.074
